From ChEMBL document CHEMBL3433997, “St. Jude Leishmania screening dataset” (2016)

Assays:
Type in all cases: functional
[1] = biological target: Solute carrier family 2, facilitated glucose transporter member 1 (Homo sapiens) (UniProt P11166); assay: ST_JUDE_LEISH: Cytotoxicity at 2uM final concentration against transgenic Leishmania Mexicana promastigotes LmGLUT1 that are glucose transport deficient and complemented with the human glucose transporter GLUT1. Activity is measured by DNA content using SYBR green in vitro
[2] = biological target: Hexose transporter 1 (Plasmodium falciparum) (UniProt O97467); assay: ST_JUDE_LEISH: Cytotoxicity at 2uM final concentration against transgenic Leishmania Mexicana promastigotes LmPfHT that are glucose transport deficient and complemented with the Plasmodium falciparum hexose transporter. Activity is measured by DNA content using SYBR green in vitro
[3] = biological target: Glucose transporter (Leishmania mexicana) (UniProt O61059); assay: ST_JUDE_LEISH: Cytotoxicity at 2uM final concentration against transgenic Leishmania Mexicana promastigotes LmGT2 that are glucose transport deficient and complemented with the L. Mexicana glucose transporter 2. Activity is measured by DNA content using SYBR green in vitro

Chain of Solute carrier family 2, facilitated glucose transporter member 1 (Homo sapiens) (P11166 whole entry): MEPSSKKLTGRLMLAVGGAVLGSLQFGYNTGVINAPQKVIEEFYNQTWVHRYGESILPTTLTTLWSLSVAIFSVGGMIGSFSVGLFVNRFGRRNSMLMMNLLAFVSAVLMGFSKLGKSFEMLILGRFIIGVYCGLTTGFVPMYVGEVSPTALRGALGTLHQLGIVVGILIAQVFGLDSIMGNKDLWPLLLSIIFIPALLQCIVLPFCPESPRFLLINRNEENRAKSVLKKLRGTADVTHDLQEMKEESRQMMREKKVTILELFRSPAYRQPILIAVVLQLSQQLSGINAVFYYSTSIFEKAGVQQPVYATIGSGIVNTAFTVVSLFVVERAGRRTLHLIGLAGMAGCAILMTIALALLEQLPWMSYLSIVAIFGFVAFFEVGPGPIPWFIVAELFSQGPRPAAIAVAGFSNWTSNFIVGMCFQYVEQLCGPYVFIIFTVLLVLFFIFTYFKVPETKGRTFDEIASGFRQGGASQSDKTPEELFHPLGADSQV

Compound	inhibition [1]	inhibition [2]	inhibition [3]
COc1ccc2ccc(OC)c(CNCCCCCCNCc3c(OC)ccc4ccc(OC)cc34)c2c1	5.41%	9.06%	4.72%
OC1CCCN(Cc2ccc(-c3ccc(-c4nc5cc(F)ccc5[nH]4)cc3)cc2)C1 (centres undefined)	9.06%	8.43%	6.49%
Cc1cc2c3c(N)nc(N)nc3ccc2n1C	6.53%	10.4%	5.15%
O=C(/C=C/c1ccc(C(F)(F)F)cc1)N1CCc2cc3nccc(N4CCN5CCC[C@H]5C4)c3cc21	1.68%	2.34%	0.92%
Cc1cc(NC(=O)CCCN2CCN(c3cccc(Cl)c3Cl)CC2)ccc1N1CCN(C(C)C)CC1	9.52%	5.3%	4.97%
O=S(=O)(c1c(Cl)cc(Cl)cc1Cl)N1CCCCC(c2ccc(F)c(F)c2)=N1	0.21%	2.09%	1.47%
Cc1cccc2nc(-c3cccc(-c4ccc(NC(=O)NC5CC5c5ccccc5)cc4)c3)[nH]c12 (centres undefined)	6.4%	3.69%	5.64%
CCS(=O)(=O)Nc1ccc2c(c1)/C(=C(/Nc1ccc(CN3CCCCC3)cc1)c1ccccc1)C(=O)N2	83.1%	89.4%	82%
CCCc1cc(OC)c(C[C@@H]2c3cc(O)c(Cl)cc3CCN2C)cc1OC	3.17%	2.87%	3%
Cc1ccccc1N1CCN(c2ncc(C(=O)NC3CC3)cc2Cl)CC1	6.45%	6.74%	5.71%
O=C(Nc1ccc(Cl)cc1)c1ccc(CN2CCCN(Cc3cccc(Cl)c3)CC2)cc1	-0.65%	-1.08%	-0.52%
COc1ccc(C2NCCc3c2[nH]c2ccccc32)cc1CN1CCN(c2ccc(F)cc2)CC1 (centres undefined)	3.17%	0.27%	0.15%
O=C(/C=C/c1ccc(Cl)cc1)NCCCCCN1CCCN(C(=O)Nc2cccc(Cl)c2)CC1	-2.75%	-1.85%	-1.25%
CN(C)CC1CCCN1Cc1ccccc1-c1cnn(C)c(=O)c1Oc1ccccc1F (centres undefined)	2.45%	1.75%	0.1%
COCCOc1nc(N)nc2ncc(Cc3cc(OC)ccc3OC)c(C)c12	0.79%	0.23%	-1.06%
CC(C)(CNCc1ccccc1)c1nc(-c2ccc(Cl)c(O)c2)c(-c2ccncc2)[nH]1	4.28%	4.73%	3.53%
Oc1cc(-c2nc(C3(CNCc4ccc(Cl)cc4)CCCCC3)[nH]c2-c2ccncc2)ccc1Cl	4.11%	5.35%	5.4%

Compound	inhibition [1]	inhibition [2]	inhibition [3]
CN(C)Cc1c(O)ccc2[nH]c(-c3ccc(F)cc3F)nc12	1.13%	1.4%	-1.59%
Oc1ccc(CCNc2nc(NCc3cccc(-c4cc(C(F)(F)F)ccc4Cl)c3)nc(N3CCNCC3)n2)cc1	2.86%	1.88%	2.82%
CN(Cc1ccccc1)C1CCCN(c2cc(NC(=O)c3cccs3)ccn2)C1 (centres undefined)	0.77%	-0.06%	0.5%
CCn1c2ccccc2c2cc(C=NN=c3cc(C)[nH]c4ccccc34)ccc21	4.76%	6%	0.19%
CCC(c1ccccc1)c1nn2c(-c3cccs3)nnc2s1 (centres undefined)	2.96%	3.46%	0.64%
O=c1c2ccccc2[nH]c2cc(Cl)ccc12	5.11%	7.05%	0.77%
Cc1ccc(Nc2nccc(NCC(O)c3ccc(C(F)(F)F)cc3)n2)cc1 (centres undefined)	10%	6.26%	3.67%
COc1ccc2nc(C)cc(Nc3ccc(Oc4ccc(Cl)cc4)c(Cl)c3)c2c1	7.89%	6.68%	2.63%
CC(=O)c1ccc(N2C(=O)C3C(Cc4ccc(OC(C)(C)C)cc4)NC4(C(=O)N(Cc5ccc(C(C)(C)C)cc5)c5ccccc54)C3C2=O)cc1 (centres undefined)	7.13%	4.25%	2.13%
CN1CCCC1CCCOC(=O)c1ccc(N)cc1 (centres undefined)	3.24%	3.07%	2.42%
CC(C)(C)CCOC(=O)N1CCc2c(cc(O)c(O)c2Cl)C(c2ccc(O)cc2)C1 (centres undefined)	-1.94%	0.65%	14%
COc1cccc(C2CCN(CCCCNC(=O)c3ccc(NC(=O)c4ccc(Cl)cc4)cc3)CC2)c1	2.77%	2.82%	3.37%
Cc1cc2nc(-c3ccc(OCC(=O)NCc4cccc(C(F)(F)F)c4)cc3)[nH]c2cc1C	-2.75%	-1.2%	-1.65%
Cc1cccc2nc(-c3cccc(-c4ccc(NC(=O)NCc5ccccc5)cc4)c3)[nH]c12	1.51%	2.74%	1.31%
O=C(Nc1ccc(-c2cccc(-c3nc4ccccc4[nH]3)c2)cc1)NC1CC1c1ccccc1 (centres undefined)	1.87%	1.77%	-0.17%
COc1ccccc1-c1cccc(CNC2CCN(CC3Cn4c(=O)ccc5ccc(F)c3c54)CC2)c1 (centres undefined)	15%	31.3%	54.7%
